According to ChEMBL document CHEMBL3433997, “St. Jude Leishmania screening dataset” (2016):

target: Solute carrier family 2, facilitated glucose transporter member 1 (Homo sapiens) (UniProt P11166); test: ST_JUDE_LEISH: Cytotoxicity at 2uM final concentration against transgenic Leishmania Mexicana promastigotes LmGLUT1 that are glucose transport deficient and complemented with the human glucose transporter GLUT1. Activity is measured by DNA content using SYBR green in vitro; assay type: functional
Sequence (P11166 whole entry): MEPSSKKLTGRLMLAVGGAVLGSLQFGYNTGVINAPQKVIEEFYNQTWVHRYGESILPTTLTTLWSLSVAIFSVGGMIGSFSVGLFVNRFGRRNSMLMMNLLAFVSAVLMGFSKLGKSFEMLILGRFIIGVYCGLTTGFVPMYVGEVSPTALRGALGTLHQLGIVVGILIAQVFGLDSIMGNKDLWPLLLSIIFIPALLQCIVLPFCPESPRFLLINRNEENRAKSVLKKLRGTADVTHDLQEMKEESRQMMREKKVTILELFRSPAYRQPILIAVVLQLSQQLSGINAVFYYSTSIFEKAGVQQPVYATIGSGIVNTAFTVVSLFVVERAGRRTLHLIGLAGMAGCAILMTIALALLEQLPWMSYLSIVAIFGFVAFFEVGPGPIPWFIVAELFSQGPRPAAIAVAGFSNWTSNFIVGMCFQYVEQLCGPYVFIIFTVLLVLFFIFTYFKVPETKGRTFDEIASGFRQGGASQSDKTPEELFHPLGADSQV

| SMILES | inhibition |
| --- | --- |
| Cn1c2c(c3ccccc31)CN(CCC1(c3ccc(Cl)c(Cl)c3)CN(C(=O)c3ccccc3)CCO1)CC2 (centres undefined) | 2.15% |
| COc1ccc(/N=[N+](\[O-])c2ccccc2/[N+]([O-])=N/c2ccc(OC)cc2)cc1 | 1.29% |
| O=C(CC1NC(=O)c2ccccc21)Nc1ccc(-c2ccc(-c3nc4cc(C(F)(F)F)ccc4[nH]3)cc2)cc1 (centres undefined) | 4.68% |
| O=C(Nc1cccc(-c2cccc(-c3nc4cc(C(F)(F)F)ccc4[nH]3)c2)c1)c1cccnc1 | 0.56% |
| CCCCCCNc1cc(C)nc(NC(=N)Nc2cccc(C(F)(F)F)c2)n1 | 1.36% |
| Nc1ncc(-c2ccc3nccc(-c4ccncc4)c3c2)cc1S(=O)(=O)N1CCOCC1 | 5.11% |
| CC(C)(C)C/C=C\c1ccc(C(=O)NCC2CC2)cc1 | 6.73% |
| CC1(C)CN(CCC2CCC(NC(=O)/C=C/c3ccccc3F)CC2)Cc2ccc(C#N)cc21 (centres undefined) | 3.59% |
| Nc1nc(N)c2c(Cl)c(CNc3cccc(C(=O)O)c3)ccc2n1 | 3.95% |
| N#Cc1cc(C(=O)c2cc(Br)ccc2O)cn(C2CCCCC2)c1=O | 0.39% |
| CC(C)N1CCC(NC(=O)N2CCCN(c3ncnc4cc(-c5ccc(Cl)cc5)sc34)CC2)CC1 | -0.49% |
| COc1cccc2sc(N3CCN(C(=O)c4ccc([N+](=O)[O-])o4)CC3)nc12 | 2.53% |
| CC(C)c1ccc(OCC(O)CN(CCN2CCOCC2)C(=O)Nc2ccc(Br)cc2)cc1 (centres undefined) | 7.44% |
| CC(=O)c1c(C)[nH]c(C(=O)Nc2ccc(-c3nc4ccc(C)cc4s3)cc2)c1C | -0.62% |
| CC(C(=O)Nc1ccc(Br)cc1Br)N1CCN(C(=O)c2ccco2)CC1 (centres undefined) | -0.66% |
| Nc1nc(N)c2c(Sc3ccc(F)cc3)cccc2n1 | 6.11% |
| Cc1onc(-c2ccccc2)c1-c1nc(NCc2ccccc2Cl)no1 | 2.36% |
| CCCCC(=O)Nc1ccc(Nc2nc(C)cc(N3CCCC3)n2)cc1 | 2.54% |
| COc1cc(Cc2cnc(N)nc2N)c2ccsc2c1OC | 4.16% |
| C=CCn1c(Sc2ccc(C#N)c([N+](=O)[O-])c2)nnc1-c1ccc(Cl)cc1 | 5.68% |
| O=C1CCCN1CCCNCc1ccc(-c2cccc(-c3nc4ccccc4[nH]3)c2)cc1 | 4.17% |
| O=C(Nc1ccc(Cn2ncc(N3CCCNCC3)c(Cl)c2=O)cc1)Nc1cc(Cl)cc(Cl)c1 | 2.15% |
| CCOc1cc(OCC)c2ccccc2c1CNCCCCCCNCc1c(OCC)cc(OCC)c2ccccc12 | 83.2% |
| CN(C)CCNCc1cccc(-c2cccc(-c3nc4ccccc4[nH]3)c2)c1 | 2.56% |

target: Hexose transporter 1 (Plasmodium falciparum) (UniProt O97467); test: ST_JUDE_LEISH: Cytotoxicity at 2uM final concentration against transgenic Leishmania Mexicana promastigotes LmPfHT that are glucose transport deficient and complemented with the Plasmodium falciparum hexose transporter. Activity is measured by DNA content using SYBR green in vitro; assay type: functional

| SMILES | inhibition |
| --- | --- |
| Cc1nn(-c2cccc(C(F)(F)F)c2)c2sc(C(=O)NC3CCN(C(C)C)CC3)cc12 | -1.04% |
| O=C(C1CCCC1)N1CCOC(CCN2CCC(c3ccccc3)CC2)(c2ccc(Cl)c(Cl)c2)C1 (centres undefined) | 11.5% |
| COc1cc2c(cc1CCNCCCCNCCc1cc3c(cc1OC)CCCC3)CCCC2 | 98.4% |
| CCCCCCN1CCC(NCc2cccc(C#N)c2)CC1 | 0.77% |
| CCc1nc2c(N)nc(N)nc2nc1-c1ccc(OC)cc1 | 0.84% |
| Cc1cc(CNCCCCCNCc2ccc(Cl)cc2)ccc1O | 1.91% |
| O=C(NC1CCC(N2CCN(c3cccc4[nH]ccc34)CC2)CC1)c1cc2cccnc2[nH]1 (centres undefined) | 13.2% |
| Clc1ccc(-c2cc(-c3csc(NCCN4CCCCC4)n3)on2)cc1 | 7.19% |
| COc1ccc2c(N/N=C/c3ccc([N+](=O)[O-])cc3)ccnc2c1 | 4.33% |
| CCn1c(-c2ccccc2)cc2nnc3ccccc3c21 | 5.32% |
| O=C(/C=C/c1ccc(Cl)cc1)NCCCCCN1CCCC(C(=O)Nc2ccc(Cl)c(Cl)c2)C1 (centres undefined) | 1.61% |
| Cc1cc(NC(=O)c2ccco2)ccc1OC1CCN(Cc2ccc(F)cc2)C1 (centres undefined) | 0.21% |
| O=C(Cc1ccccc1)NC(CCN1CCC(N(C2CC2)S(=O)(=O)c2cccc(C(F)(F)F)c2)CC1)c1ccc(Cl)c(Cl)c1 (centres undefined) | 3.86% |
| COCCn1c(SC(C)C(=O)Nc2cc(C(F)(F)F)ccc2Cl)nc2ccccc2c1=O (centres undefined) | -0.22% |
| CC1CCCN1Cc1cccc(-c2ccc(C(=O)NCCOc3ccccc3)s2)c1 (centres undefined) | 38.9% |
| CC(C)(C)c1cc(C(=O)N2CCN(c3ncccc3C(F)(F)F)CC2)n(Cc2ccccc2)n1 | 6.48% |
| Cn1c2c(c3ccccc31)CN(CCC1(c3ccc(Cl)c(Cl)c3)CN(C(=O)c3ccccc3)CCO1)CC2 (centres undefined) | 1.72% |
| COc1ccc(/N=[N+](\[O-])c2ccccc2/[N+]([O-])=N/c2ccc(OC)cc2)cc1 | 1.73% |
| O=C(CC1NC(=O)c2ccccc21)Nc1ccc(-c2ccc(-c3nc4cc(C(F)(F)F)ccc4[nH]3)cc2)cc1 (centres undefined) | 3.05% |
| O=C(Nc1cccc(-c2cccc(-c3nc4cc(C(F)(F)F)ccc4[nH]3)c2)c1)c1cccnc1 | 0.29% |

| SMILES | inhibition |
| --- | --- |
| CCCCCCNc1cc(C)nc(NC(=N)Nc2cccc(C(F)(F)F)c2)n1 | 3.48% |
| Nc1ncc(-c2ccc3nccc(-c4ccncc4)c3c2)cc1S(=O)(=O)N1CCOCC1 | 3.05% |
| CC(C)(C)C/C=C\c1ccc(C(=O)NCC2CC2)cc1 | 9.04% |
| CC1(C)CN(CCC2CCC(NC(=O)/C=C/c3ccccc3F)CC2)Cc2ccc(C#N)cc21 (centres undefined) | 1% |
| Nc1nc(N)c2c(Cl)c(CNc3cccc(C(=O)O)c3)ccc2n1 | 2.84% |
| N#Cc1cc(C(=O)c2cc(Br)ccc2O)cn(C2CCCCC2)c1=O | 1.1% |
| CC(C)N1CCC(NC(=O)N2CCCN(c3ncnc4cc(-c5ccc(Cl)cc5)sc34)CC2)CC1 | 0.6% |
| COc1cccc2sc(N3CCN(C(=O)c4ccc([N+](=O)[O-])o4)CC3)nc12 | 11.9% |
| CC(C)c1ccc(OCC(O)CN(CCN2CCOCC2)C(=O)Nc2ccc(Br)cc2)cc1 (centres undefined) | 5.63% |
| CC(=O)c1c(C)[nH]c(C(=O)Nc2ccc(-c3nc4ccc(C)cc4s3)cc2)c1C | -4.21% |
| CC(C(=O)Nc1ccc(Br)cc1Br)N1CCN(C(=O)c2ccco2)CC1 (centres undefined) | 1.36% |
| Nc1nc(N)c2c(Sc3ccc(F)cc3)cccc2n1 | 6.64% |
| Cc1onc(-c2ccccc2)c1-c1nc(NCc2ccccc2Cl)no1 | 2.64% |
| CCCCC(=O)Nc1ccc(Nc2nc(C)cc(N3CCCC3)n2)cc1 | 3.88% |
| COc1cc(Cc2cnc(N)nc2N)c2ccsc2c1OC | 3.31% |
| C=CCn1c(Sc2ccc(C#N)c([N+](=O)[O-])c2)nnc1-c1ccc(Cl)cc1 | 5.18% |
| O=C1CCCN1CCCNCc1ccc(-c2cccc(-c3nc4ccccc4[nH]3)c2)cc1 | 3.74% |
| O=C(Nc1ccc(Cn2ncc(N3CCCNCC3)c(Cl)c2=O)cc1)Nc1cc(Cl)cc(Cl)c1 | 3.38% |
| CCOc1cc(OCC)c2ccccc2c1CNCCCCCCNCc1c(OCC)cc(OCC)c2ccccc12 | 50.7% |
| CN(C)CCNCc1cccc(-c2cccc(-c3nc4ccccc4[nH]3)c2)c1 | 2.66% |
